# In paper PMC4336329 (PLoS ONE, 2015):
# Out of some 310,000 compounds screened, about 14,000 (4.5%) showed an effect of 50% or more. Effects have a minus sign here. The sample as a whole holds a higher share of strong results than the screen did.
# Target: human ether-à-go-go-related gene (hERG) potassium channel (human, UniProt Q12809)
# Assay: primary screen, population patch clamp on CHO cells stably expressing hERG; higher = less effect of the substance
# 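Also: peak tail current of the secondary pulse compared with the same well before compound.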
# Chain of human ether-à-go-go-related gene (hERG) potassium channel (Q12809 whole entry, looked up): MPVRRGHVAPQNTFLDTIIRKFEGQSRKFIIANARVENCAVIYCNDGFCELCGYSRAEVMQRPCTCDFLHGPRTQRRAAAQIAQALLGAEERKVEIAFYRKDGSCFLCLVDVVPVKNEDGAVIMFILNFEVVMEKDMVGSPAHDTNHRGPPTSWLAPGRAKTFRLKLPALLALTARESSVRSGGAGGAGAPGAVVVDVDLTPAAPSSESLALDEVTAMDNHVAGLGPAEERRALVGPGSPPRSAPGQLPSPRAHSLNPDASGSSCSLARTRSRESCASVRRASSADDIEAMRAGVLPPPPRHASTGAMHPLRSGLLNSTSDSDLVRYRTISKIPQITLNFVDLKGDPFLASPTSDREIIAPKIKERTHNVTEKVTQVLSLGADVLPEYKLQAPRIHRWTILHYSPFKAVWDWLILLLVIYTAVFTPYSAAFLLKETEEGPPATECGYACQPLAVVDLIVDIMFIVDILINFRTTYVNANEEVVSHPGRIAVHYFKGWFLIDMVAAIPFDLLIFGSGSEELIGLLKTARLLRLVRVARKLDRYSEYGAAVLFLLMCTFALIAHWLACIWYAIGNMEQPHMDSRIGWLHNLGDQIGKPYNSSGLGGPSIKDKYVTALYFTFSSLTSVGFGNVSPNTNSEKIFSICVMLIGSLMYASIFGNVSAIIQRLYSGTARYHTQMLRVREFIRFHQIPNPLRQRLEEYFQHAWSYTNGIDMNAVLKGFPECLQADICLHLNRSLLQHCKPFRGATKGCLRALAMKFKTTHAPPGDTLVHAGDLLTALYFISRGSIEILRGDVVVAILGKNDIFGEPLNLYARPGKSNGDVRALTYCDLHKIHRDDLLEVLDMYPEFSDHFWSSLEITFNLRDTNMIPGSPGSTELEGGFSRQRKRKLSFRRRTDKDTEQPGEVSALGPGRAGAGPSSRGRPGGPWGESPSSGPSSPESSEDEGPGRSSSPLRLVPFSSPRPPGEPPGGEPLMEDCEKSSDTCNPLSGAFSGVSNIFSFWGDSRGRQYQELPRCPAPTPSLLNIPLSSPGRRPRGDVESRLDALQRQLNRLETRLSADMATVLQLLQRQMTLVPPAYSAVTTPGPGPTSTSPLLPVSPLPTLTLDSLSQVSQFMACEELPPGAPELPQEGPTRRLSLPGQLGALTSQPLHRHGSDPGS
row,Compound,"hERG current change (%, negative = inhibition) at 10uM [%]"
1,Cc1sc(NC(=S)NC(=O)c2ccc(C(C)(C)C)cc2)c(C#N)c1C,6.48
2,O=S(=O)(c1ccc(Br)cc1)N1CCn2c(nc3ccccc32)C1,-7.4
3,CN(C)c1ccc(C=C2C(=O)NC(=O)NC2=O)cc1[N+](=O)[O-],30.8
4,CCCSc1nnc2nc3c(nn12)c1ccccc1n3C,-49.7
5,Cn1c(=O)c2c(-c3ccc(C(C)(C)C)cc3)n(N3CCOCC3)cc2n(C)c1=O,-26.7
6,CCNc1c(NCC)c(=O)c1=O,15.2
7,Cc1cccc(C)c1OCC(O)CNS(=O)(=O)c1ccccc1C(=O)N1CCCCC1 (centres unmarked),-10.9
8,CCOc1ccc(Br)cc1S(=O)(=O)Nc1cccc(S(=O)(=O)N(CC)CC)c1,-4.53
9,O=C(CNC(=O)C1COc2ccccc2O1)N/N=C\c1ccc(Cl)cc1 (centres unmarked),-69.4
10,CN(c1ccc(C(=O)N2CCN(Cc3ccc4c(c3)OCO4)CC2)cc1)S(=O)(=O)c1ccccc1,-38.3
11,CCCN1CCN(C(=O)C2CCN(c3nnc(C)c4c(C)n(-c5ccc(C)cc5)nc34)CC2)CC1,-32.3
12,COC(=O)c1ccc(SCc2cnc(Cl)s2)cc1,1.27
13,Cc1nc(SCC(=O)c2ccc(F)cc2)c([N+](=O)[O-])[nH]1,27.3
14,CCCCn1c(SCC(=O)N(CC)C2CCS(=O)(=O)C2)nc2cc(S(N)(=O)=O)ccc21 (centres unmarked),-5.49
15,COc1cc2nc(SCC(=O)c3ccc(Br)cc3)n3nc(C)nc3c2cc1OC,-17.7
16,CCC(=O)c1ccc(N2CCCCCC2)c(F)c1,4.04
17,CCC(C)COC(=O)C(C#N)c1nc2ccccc2nc1N1CCCCC1 (centres unmarked),-1.25
18,Cc1cc(C)cc(-n2c(SC(C)C(=O)NCc3ccc4c(c3)OCO4)nc3ccccc3c2=O)c1 (centres unmarked),11.3
19,CCOc1cc(N2CCOCC2)c(OCC)cc1NC(=O)CSc1n[nH]c(N)n1,38.2
20,O=[N+]([O-])c1ccc(N2CCCCC2)c2ncccc12,-23.7
21,COc1cccc(C(=O)N2CCN=C2SCc2cccnc2)c1OC,4.44
22,COc1ccc(N2CCN(C(=O)Cn3c(=O)c4cccn4c4cccnc43)CC2)cc1,-15.3
23,Cc1ccc(S(=O)(=O)N2CCN(C(=O)c3ccc([N+](=O)[O-])cc3)C2)cc1,-60

row,Compound,"hERG current change (%, negative = inhibition) at 10uM [%]"
1,CCn1cc(C(=O)NCc2ccc(OC)cc2)c(=O)c2ccc(C)nc21,22.1
2,CCOc1ccc(CN(C)CC(=O)NCc2ccc(F)cc2)cc1,-74
3,CCCCNc1cc(C)nc(NCc2ccccc2)n1,-59
4,CCOC(=O)C(Cc1ccccc1)NC(=O)CCCC(=O)c1ccccc1 (centres unmarked),0.911
5,CCOc1ccc(-c2nnc(-c3cccs3)o2)cc1OCC,1.32
6,O=C(CNc1n[nH]c(=O)[nH]c1=O)N/N=C/c1ccccc1,2.89
7,Cc1c(/C(O)=C2/C(=O)C(=O)N(CCN3CCOCC3)C2c2cccs2)cnn1-c1ccccc1 (centres unmarked),13.6
8,COc1cc(C(=O)N(C)CC2CCN(CCc3cccc(C(F)(F)F)c3)CC2)ccc1C,-78.8
9,COC(=O)C1=C(c2ccc(OC)c(OC)c2)C[C@@H]2CC[C@H]1N2C(=O)NCCOc1ccccc1Cl,-12.7
10,Cc1cccn2c(=O)c3cc(C(=O)NCc4ccco4)c(=N)n(C4CCCCC4)c3nc12,-77.4
11,CCC(Sc1nc(-c2ccccc2)c(C#N)c(=O)[nH]1)C(=O)Nc1nnc(C)s1 (centres unmarked),1.73
12,O=C(Cc1ccsc1)N1CCN(S(=O)(=O)c2cc(C(F)(F)F)cc(C(F)(F)F)c2)CC1,1.69
13,COc1ccc(CCC(=O)N2CCN(C(=O)c3ccccc3)CC2)cc1,5.76
14,O=C1C(NS(=O)(=O)c2ccc(Cl)cc2)=C(N2CCCCC2)C(=O)c2ccccc21,-13.3
15,CCn1cc(C(=O)NCc2ccc3c(c2)OCO3)c(=O)c2cc(F)c(N3CCN(C)CC3)cc21,-37.2
16,COC(=O)C(CC(C)C)NC(=O)c1ccc([N+](=O)[O-])cc1 (centres unmarked),-23.2
17,COc1ccc(-n2ncc3c(N4CCc5ccccc54)ncnc32)cc1,0.927
18,COc1ccc(CNC(=O)C(=O)NCC2CCCO2)cc1 (centres unmarked),9.7
19,CS(=O)(=O)NCCNc1ccc(C(F)(F)F)cc1[N+](=O)[O-],-6.08
20,COC(=O)c1ccccc1S(=O)(=O)N1CCC(C(=O)OCC(=O)c2ccccc2OC)CC1,-16.8
21,CSc1nc(O)c(C(c2ccc(OC(C)C)cc2)c2c(O)nc(SC)[nH]c2=O)c(=O)[nH]1,16.9
22,O=C(Cc1cccs1)N1CCN(c2nc(-c3ccc(Cl)cc3)cs2)CC1,-8.73
23,Cc1sc2ncnc(N/N=C/c3ccc(O)cc3)c2c1C,2.28

row,Compound,"hERG current change (%, negative = inhibition) at 10uM [%]"
1,O=c1nc2ccc(Cl)cn2c2ccc(S(=O)(=O)N3CCCCC3)cc12,-0.392
2,Cc1cccc(N2CCN(CC(O)COc3ccccc3Cl)CC2)c1 (centres unmarked),-56
3,COc1ccc(N2CCN(CC(O)COc3ccccc3[N+](=O)[O-])CC2)cc1.Cl (centres unmarked),-44.1
4,N#C/C(=C/c1ccccc1)C(=O)OCC(=O)Nc1ccccc1[N+](=O)[O-],8.46
5,CC(=O)OCCNc1cc(Sc2nc3ccccc3[nH]2)c2nonc2c1[N+](=O)[O-],-12.1
6,Cc1ccc(C(=O)O/N=C\c2ccc(N3CCCCC3)c([N+](=O)[O-])c2)cc1,12.8
7,CCCCCCCCCC[N+](C)(C)CC/C=C1/c2ccccc2Sc2ccc(Cl)cc21.[Br-],-76.6
8,CCc1noc(C)c1C(=O)OCC(=O)NCc1ccccc1,2.29
9,COc1ccc(C(=O)Nc2ccc(CN3CCCCC3)cc2)cc1,-40.3
10,Cc1oc(-c2cccc(Cl)c2)nc1CN1CCCC(C(=O)NCc2ccco2)C1 (centres unmarked),-73
11,CCCCCCCn1c(=N)n(CC(O)c2ccco2)c2ccccc21.Cl (centres unmarked),-86.9
12,CCCc1[nH]n(-c2nc3ccccc3s2)c(=O)c1C=NCCCOC,-57.2
13,Cc1occc1-c1nnc(SCC(=O)N2CCN(c3ccccc3F)CC2)n1C,4.99
14,O=C(C1CCN(C2CCN(Cc3ccc4c(c3)CCO4)CC2)CC1)N1CCCC1,-43
15,O=C(CNC1CCCCC1)N1CCC2(CC1)OCCO2.O=C(O)C(=O)O,21.4
16,CSC(=NC#N)N1CCN(c2ccccc2)CC1,-2.95
17,Cc1cc(C)n(-c2cc(N3CCN(S(=O)(=O)c4ccc(Cl)cc4)CC3)ccc2[N+](=O)[O-])n1,-32.8
18,CCOC(=O)C1(Cc2ccc(OC)cc2)CCN(C(=O)CCN2CCCC2=O)CC1,-3.22
19,CCCCOc1ccc(CN(CCO)CCO)cc1[N+](=O)[O-].Cl,-22
20,CNC(=O)c1ccccc1Nc1ccc(SC(F)F)cc1,-1.62
21,CCC(C)n1c(=N)c(C#N)cc2c(=O)n3ccccc3nc21 (centres unmarked),-40.9
22,COc1cc2c(cc1OC)C(C)N(C(=O)C1COc3ccccc3O1)CC2 (centres unmarked),-35.3
23,O=C(NCc1cccnc1)Nc1cccc(F)c1,7.53

row,Compound,"hERG current change (%, negative = inhibition) at 10uM [%]"
1,CC1(C)C[C@H](O)[C@]2(CO)CC[C@]3(C)C(=CCC4[C@@]5(C)CC[C@H](O)C(C)(C)C5CC[C@]43C)[C@@H]2C1 (some centres unmarked),-13.9
2,Cc1ccccc1-c1nc(CN2CCC(C(=O)NCC3CCCO3)CC2)c(C)o1 (centres unmarked),-54.5
3,O=C(CN1CCN(S(=O)(=O)c2ccc(Cl)cc2)CC1)NC1CC1,1.82
4,CCNC(=O)NC(=O)C(C)OC(=O)Cc1coc2cc3c(cc12)CCC3 (centres unmarked),26.6
5,CN1CCN(Cc2nc3ccccc3c(=O)n2Cc2nc(-c3ccccc3F)cs2)CC1,-71
6,CCOc1ccc(S(=O)(=O)N(C)c2ccc(OCC(=O)Nc3nccs3)cc2)cc1,10.1
7,Cc1ccc(C(OC(=O)c2ccco2)C(=O)NC(C)(C)C)cc1 (centres unmarked),10.8
8,CC(C)c1nc(N2CCN(C(=O)c3ccco3)CC2)c(C#N)c2c1COC(C)(C)C2,-71.5
9,COc1ccccc1-c1nnc2sc(-c3ccc(N(C)C)cc3)nn12,-11
10,O=C(c1ccco1)N1CCN(C(=S)Nc2cc(F)cc(F)c2)CC1,-16.5
11,Cc1cc(C)c2cccc(N)c2n1,20.7
12,COc1ccc(NC(=O)COc2coc(CN3c4ccccc4CC3C)cc2=O)cc1 (centres unmarked),5.06
13,COc1ccc(CCNC(=O)C2=CC=CN3CCS(=O)(=O)N=C23)cc1,-7.92
14,CCc1cccc(OC2OC(CO)C(O)C(O)C2NC(C)=O)c1 (centres unmarked),0.684
15,Cc1ccc(OCC(=O)N(Cc2nnc(-c3ccccc3Cl)o2)C2CC2)cc1C,-44.1
16,COc1ccc(CC2(CO)CCN(S(=O)(=O)c3cccc4cccnc34)CC2)cc1,-5.13
17,COc1cccc(OCC(O)CN2CCN(c3ccccn3)CC2)c1.Cl (centres unmarked),-12.7
18,COc1cc2cc(CN(Cc3cccnc3)C(=O)NCc3ccccc3)c(=O)[nH]c2cc1OC,-12.6
19,CC(=O)c1cc(CN2CCN(Cc3ccc(C)cc3)C(CCO)C2)cs1 (centres unmarked),-55
20,COC(=O)c1noc(-c2ccc(C)cc2)n1,-3.95
21,O=C(NCc1ccccc1)/C(=C/c1ccc([N+](=O)[O-])cc1)NC(=O)c1ccco1,-62.7
22,Cn1cc(CN2CCCC(CO)(Cc3ccccc3)C2)cn1 (centres unmarked),4.27
23,CC(NC(=O)c1cc(S(=O)(=O)N2CCCC2)ccc1Cl)c1ccccn1 (centres unmarked),18.1
